Here are results for 15 sequences from the OligoGym collection.
Further: reference of the scale not given here.

For one assay, the target named is ABCD4. Briefly: pooled miR-30 sensor sort-seq; sequence = guide strand. Conditions: shRNA.
With ATGAGCTGGGTGAAGCAGCTGA, the sensor-assay potency score (higher = more potent) was -0.109.
On the same count and under the same terms, next, ATACCAGTTCCAGTCCACCTGC: -0.984; TGCGATGACAACGTAACTCAGG: -0.631.

A further assay addresses ABCG2. Described as above. Conditions: shRNA.
For the sequence TTTAAAGTCTTCTTCTCTGTTT, the sensor-assay potency score (higher = more potent) is -0.358.
The sequence TATAATACTTGGTAACATCCTC came in with a sensor-assay potency score (higher = more potent) of 0.377.
The same measure, in the same setting: the value for TTGAAGACTGTGATCTTCTTCT was 0.497; that for TAACTCTTGAATGACCCTGTTA was -0.548; that for TTCAGCTTTTGTCTCTTTGTAG was -0.298.
Still for that read-out and setting: the value for TTCTATGAGTGGCTTATCCTGC was -0.526.
For TTACCAAATATTCTTCGCCAGT, the sensor-assay potency score (higher = more potent) is -1.15.
In the case of TAATATTTCTTTCTCAACTGGT, the sensor-assay potency score (higher = more potent) is 0.563.
Same read-out and setting: the value for AACATCATCTTGTACCACGTAA was -0.468; that for TGAGATTGACCAACAGACCTGA was 0.275; that for TACGACTGTGACAATGATCTGA was 0.524.
On to TTTGTCTCTTTGTAGAAGGAGG, for which the sensor-assay potency score (higher = more potent) was -1.31.
